High-throughput results from PubChem BioAssay.
CYP2C19 activ: increases human CYP2C19 enzyme activity; activation factor at 5 µM; recombinant CYP2C19, luciferin-H EGE luminescence; hits give high values; 0 = fully inhibited enzyme, 1 = untreated enzyme; 96,000 tested, under 10 active;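 active = activation factor of at least 2 at 5 µM in the primary screen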;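 note: 0 = wells with 2.5 mM tranylcypromine and 1 = vehicle-only wells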
CYP2C19 inhib: human CYP2C19 inhibition; P33261; CYP2C19 Supersomes, luciferin-H EGE luminescence, 30 min; inhibition, % at 5 µM; 96,000 tested, 21% active;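 active = CYP2C19 inhibition above a set limit at 5 µM in the primary screen, cut at about 50% in these data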;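 note: plate controls were negative control wells for no effect and 2.5 mM tranylcypromine positive control for full effect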
D1 allo mod: allosteric modulators of human D1 dopamine receptor. HEK293 D1, CRE-luciferase, dopamine EC30 potentiation; actives deviate in either direction. B-score at 10 µM. 58,000 tested, 5.9% active. P21728;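 active = luminescence count or its row- and column-corrected plate score outside the 99.7% band of the plate's sample wells, on either side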
Target sequence (P21728 whole entry, looked up): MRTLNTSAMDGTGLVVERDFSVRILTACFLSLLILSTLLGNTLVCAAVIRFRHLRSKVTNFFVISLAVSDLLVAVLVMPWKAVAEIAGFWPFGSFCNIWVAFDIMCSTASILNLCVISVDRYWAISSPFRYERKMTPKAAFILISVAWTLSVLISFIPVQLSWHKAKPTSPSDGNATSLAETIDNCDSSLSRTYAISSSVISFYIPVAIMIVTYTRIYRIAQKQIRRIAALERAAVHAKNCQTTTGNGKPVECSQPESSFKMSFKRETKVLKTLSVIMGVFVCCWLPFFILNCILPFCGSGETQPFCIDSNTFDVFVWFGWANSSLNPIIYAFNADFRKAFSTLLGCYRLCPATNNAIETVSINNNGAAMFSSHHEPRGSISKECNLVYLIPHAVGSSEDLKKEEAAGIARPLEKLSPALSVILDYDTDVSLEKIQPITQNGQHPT
CYP2C9 inh: human CYP2C9 inhibition; P11712; CYP2C9 Supersomes, luciferin-H conversion, luminescence; inhibition, % at 5 µM; 96,000 tested, 20% active; AID 777;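 active = blocking of liver enzyme CYP2C9 beyond about 50% at 5 µM, limit read from the data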
hDAT+cocaine: human DAT dopamine uptake with cocaine, either direction. LLC-PK1 hDAT cells, [14C]-dopamine uptake with cocaine IC80; actives deviate in either direction. Q01959. AID 449768. B-score at 10 µM. 110,000 tested, 1.3% active;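 active = Z score or B-score, a plate-position-corrected score, falls beyond the plate's 99.7% confidence bounds, in either direction; inactive = both scores lie inside the 99.7% bounds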;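 note: scored against the spread of the other compound wells on the same plate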
CYP2C9 act: increases human cytochrome P450 2C9 activity; P11712; recombinant CYP2C9, luciferin-H conversion, luminescence; hits give high values; factor 1 = untreated enzyme, 0 = blocked; activation factor at 5 µM; 96,000 tested, 1.4% active;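 active = activation factor of 2 or more for CYP2C9 at a 5 µM dose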;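 note: 0 = sulfaphenazole-blocked wells and 1 = vehicle-only wells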
* hit, by the source's call; . = not tested or not shown. Only some compounds are listed: those with a hit (about 28% of all), similar ones and a draw of the others.

SMILES	CYP2C19 activ	CYP2C19 inhib	D1 allo mod	CYP2C9 inh	hDAT+cocaine	CYP2C9 act
Cc1ccc(S(=O)(=O)c2cccc(S(=O)(=O)N3CCCC3)c2)cc1S(=O)(=O)N1CCCC1	0.5	52*	0.0003	-4	-0.67	1
COc1ccc(NC(=S)NCCC(c2ccccc2)c2ccccc2)c(OC)c1	0	99*	.	86*	1.2	0.1
COC(=O)c1c(-c2ccncc2)csc1NC(=O)c1ccoc1C	0.1	94*	2	74*	-0.17	0.3
O=C(CC1N=C2c3ccccc3N=C(SCc3ccc(Cl)cc3)N2C1=O)NCc1ccco1 (stereo not drawn)	0.9	5	0.85	72*	-0.2	0.3
O=C(Nc1cccc(S(=O)(=O)N2CCOCC2)c1)c1cc2c(s1)CCC2	0.5	52*	.	97*	0.022	0
CCCC(c1nnnn1Cc1cccs1)N1CCN(c2ccc(OC)cc2)CC1 (stereo not drawn)	0.6	42	0.46	35	-0.33	0.6
COc1cccc(C(=O)CSc2nnc(CNS(=O)(=O)c3ccc(C)cc3)n2C)c1	1	-2	0.18	2	0.61	1
CCc1cc2c(=O)c(-c3cnn(-c4ccccc4)c3)coc2c(CN2CCOCC2)c1O	0.8	22	0.063	74*	0.84	0.3
Nc1c(C(=O)NCc2ccco2)sc2nc(N3CCOCC3)c3c(c12)CCCC3	1.1	-7	.	56*	1.1	0.4
O=S(=O)(c1ccc2c(c1)OCCO2)N1CCC(n2nnc3cc(F)ccc32)CC1	.	.	0.26	.	0.053	.
CCN1CCN(C(=O)c2ccc3c(c2)N(Cc2ccc(F)cc2)C(=O)c2ccccc2S3=O)CC1 (stereo not drawn)	.	.	0.73	.	-0.017	.
CCOC(=O)c1ccc(CNC(=O)c2cc(C(C)(C)C)oc2C)o1	0.1	90*	1.2	76*	2	0.2
COc1ccccc1CNC(=O)C1CCN(S(=O)(=O)c2cccc3cccnc23)CC1	0.4	64*	.	-154	-0.63	2.5*
COc1ccc(C(=O)N(CC2CCCO2)C(C(=O)NC2CCCC2)c2ccc(Cl)cc2)cc1OC (stereo not drawn)	1	5	.	9	-0.47	0.9
CC(C)C(=O)Nc1ncc(C(F)(F)F)cc1Cl	1.1	-8	.	7	0.45	0.9
COCCOC(=O)C1=C(C)NC(=O)NC1c1c(OC)ncnc1OC (stereo not drawn)	1	0	-0.09	1	-1.2	1
COc1ccc(-c2ccc(-c3noc(C(C)C)n3)c(OC)n2)cc1	0.3	66*	0.016	72*	-0.17	0.3
Cn1c(=O)[nH]c(=O)c2c1nc(NCc1ccco1)n2CCCc1ccccc1	1	0	0.61	7	0.36	0.9
COc1cccc(C(=O)Nc2cccc(OC(C)=O)c2)c1	0.7	25	-2.7	6	0.35	0.9
Cn1c(N)c(C(=O)NCc2ccccc2)sc1=S	0.5	53*	-0.56	38	-0.76	0.6
COc1ccc2c(CC(=O)OCC(=O)NC(=O)c3cccn3C)coc2c1	1	-4	.	11	0.28	0.9
CCn1cc(C2=NC(C(C)C)CO2)c2ccccc21 (stereo not drawn)	0.6	42	-1.5	2	1.3	1
N#Cc1ccc(CSc2nnc(-c3cnccn3)o2)cc1	0.3	70*	-1.4	27	-0.29	0.7
Cc1ccc(C(=O)NCCCCNC(=O)c2ccc(C)o2)o1	1.2	-17	.	-11	0.099	1.1
O=C(CCCN1C(=O)c2ccccc2C1=O)N1CCC(c2ccccc2)C1 (stereo not drawn)	0.2	79*	-0.14	67*	0.58	0.3
SMILES	CYP2C19 activ	CYP2C19 inhib	D1 allo mod	CYP2C9 inh	hDAT+cocaine	CYP2C9 act
CCN(CC)Cc1c(CC(C)C)oc(C)c1C(=O)O	1.1	-9	.	-16	1.5	1.2
CCOC(=O)c1c2c(c(=S)n(-c3ccccc3)c1N)CCC2	0.4	60*	.	54*	-0.19	0.5
O=C(NC1CCCCCCC1)c1ccc(CNc2c(N3CCOCC3)c(=O)c2=O)cc1	0.8	20	0.0031	44	0.0084	0.6
O=C(/C=C/Nc1cccc(C(F)(F)F)c1)c1ccc(Oc2ncccn2)cc1	0.7	29	.	-5	.	1.1
CCCC(C)C(=O)Nc1nc(C)c(-c2csc(Nc3cc(OC)ccc3OC)n2)s1 (stereo not drawn)	0.8	22	.	53*	0.21	0.5
O=C1C2CC=CCC2C(=O)N1c1ccc(Cc2ccncc2)cc1 (stereo not drawn)	0.3	68*	-0.6	85*	-1.4	0.1
O=C(NCC1(c2ccccc2)CCCC1)C1(c2ccccc2)CCCC1	.	.	.	.	1.3	.
CCOc1c2ccc(C(=O)NCCCCc3ccccc3)cc2nn1CC	0.7	29	.	31	1.8	0.7
COC(=O)c1sccc1NC(=O)c1ccc2c(c1)OCO2	0.9	7	0.92	-6	-0.3	1.1
Cc1nc2c(ccc3nc(NC(=O)c4ccc5c(c4)OCCO5)sc32)s1	0.8	15	-0.73	63*	0.44	0.4
O=C(NCCc1ccccc1)C1CCCN(S(=O)(=O)c2cccc3nonc23)C1 (stereo not drawn)	0.9	7	-0.0098	10	0.15	0.9
C=CCOc1ccc(C2c3c(oc4ccccc4c3=O)C(=O)N2CCCN2CCOCC2)cc1 (stereo not drawn)	0.6	36	0.13	55*	0.74	0.5
CCc1cc(C(=O)NNC(=S)Nc2cccc(C)c2)cs1	.	.	.	.	0.64	.
CC(C)(C)NC(=O)CSc1nc2ccccc2n1-c1ccccc1	0	99*	.	100*	1.8	0
CCCn1c(SCC(=O)NC(=O)NCc2ccco2)n[nH]c1=O	0.9	9	-1	21	-0.33	0.8
CNC(=O)CC12CC3CC(CC(C3)C1)C2	1	-1	.	3	-0.47	1
CC(C)CC(=O)NC(NC(=S)Nc1sc2c(c1C#N)CCCC2)C(Cl)(Cl)Cl (stereo not drawn)	0.5	53*	.	100*	-0.97	0
CCOC(=O)/C(C#N)=C/c1cc(C)n(-c2ccc(C)cc2)c1C	0.8	16	.	55*	0.29	0.4
COc1cccc(C(=O)Nc2ccc(F)c(F)c2F)c1	0.5	54*	.	13	0.28	0.9
CS(=O)(=O)N1N=C(c2ccc3nccnc3c2)CC1c1ccccc1 (stereo not drawn)	0.7	27	.	42	0.14	0.6
Cc1[nH]c(=O)[nH]c(=O)c1S(=O)(=O)N1CCCC(C(=O)N2CCN(c3ccccc3Cl)CC2)C1 (stereo not drawn)	0.9	9	.	10	-0.29	0.9
Cc1cccc(NC(=S)NC(NC(=O)c2ccco2)C(Cl)(Cl)Cl)c1 (stereo not drawn)	0.7	29	.	84*	-0.15	0.2
Nc1cc(=O)nc(SCC(=O)NCc2ccccc2)n1CCc1ccccc1	1.1	-14	.	17	-5.1*	0.8
CN(CC(=O)NCC1CCCO1)S(=O)(=O)c1cc(Cl)ccc1Cl (stereo not drawn)	0.4	64*	0.015	-221	0	3.2*
O=C(c1ccco1)N1CCN(S(=O)(=O)c2ccc3c(c2)OCCO3)CC1	0	96*	-0.71	-13	0.12	1.1
O=C(NCc1ccc(OC(F)(F)F)cc1)C1CC(c2ccccc2C(F)(F)F)=NO1 (stereo not drawn)	.	.	.	.	1.5	.
Oc1ccc(-c2n[nH]c(=S)n2Cc2ccccc2)cc1	0.8	18	0.86	39	-0.08	0.6
CCOc1cc(CNCCO)cc(Br)c1OCc1ccc(Cl)cc1	0.2	78*	.	14	.	0.9
COc1ccc(C2CC(=O)c3c(ccc4ccccc34)N2)cc1OC (stereo not drawn)	0.9	14	.	32	.	0.7
